This is part of a sample that, as a whole, favours compounds with a hit. Of some 83,000 tested, about 20% had one in any assay.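 Note: values are percent growth. 100 is the growth of untreated cells, values between 100 and 0 indicate rising inhibition; between -100 and 0 indicates cell death.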 Values without a mark were called inactive. The source made the active and inactive calls. How the source made its calls: active means growth percent below 10; inactive means the rest.

The assay relates to SK-MEL-2 melanoma. Nature of the assay: NCI-60 one-dose screen, 48 h (100 = growth as untreated, 0 = no growth, -100 = all killed). Particulars: 10 µM unless noted.
Take `N#C/C(C(=O)c1ccccc1)=C1/C(=O)Nc2ccc(F)cc21`: the growth is 108%.

As to `C=C(C)[C@@H]1CC[C@]2(C(=O)NCCCN)CC[C@]3(C)[C@H](CC[C@@H]4[C@@]5(C)CC[C@H](O)C(C)(C)[C@@H]5CC[C@]43C)[C@@H]12`, the growth was -24.2% [100 µM] (active). For `O=C1/C(=C\c2cn(CC(O)CN3CCCCC3)c3ccccc23)c2ccccc2N1c1c(Cl)cccc1Cl` (stereo not drawn), the growth is -83.4% (active). Take `COc1ccc(OC)c([N+](=O)[O-])c1C(=O)CNC(C)=O`: the growth was 109%.

`Nc1cccc2c1C(=O)c1cccc(NC(=O)c3ccccc3)c1C2=O`: the growth is 33.4%.

In the case of `CCNc1cc2c(cc1Br)-c1ccccc1C2=O`, the growth was 98%. Turning to `CCOc1cccc2c(NC(C)CCCN(CC)CC)c(C)cnc12` (stereo not drawn), the growth was 105%. Consider `COc1cc(/C=C/C(=O)/C=C/c2ccc(-n3ccnc3C)cc2)ccc1O`, for which the growth was 100%. With `COc1cc(-c2nc(SCCC(C)C)nc(Nc3ccccc3)c2C#N)cc(OC)c1OC`, the growth is 103%. The figure for `CN(C)C(=S)Sc1ccc([N+](=O)[O-])cc1[N+](=O)[O-]` is 57.8%; for `Nc1ccc(Cl)c([N+](=O)[O-])c1` it is 97.4%; for `CCCCCCCCCCCCNC(=S)N/N=C/c1ccccc1O` it is 80.8%. To `CC1(C)CC[C@]2(C(=O)OC(=O)[C@]34CCC(C)(C)C[C@@H]3C3=CC[C@@H]5[C@@]6(C)CCC(=O)C(C)(C)[C@@H]6CC[C@@]5(C)[C@]3(C)CC4)CC[C@]3(C)C(=CC[C@@H]4[C@@]5(C)CCC(=O)C(C)(C)[C@@H]5CC[C@]43C)[C@H]2C1` belongs 76.1% [100 µM].

The values are drawn from PubChem BioAssay (NCI).
